Shiga toxin inh: A qHTS for Small Molecule Inhibitors of Shiga Toxin. Vero cells, Shiga toxin protein synthesis inhibition reporter. inhibition, % at 38.7 µM. 290,000 tested, 9.2% active; in the data active = inhibition mostly above about 28%, no sharp cut-off; inactive = mostly below about 43%
Sm TGR inh: qHTS Assay for the Inhibitors of Schistosoma Mansoni Peroxiredoxins | Schistosoma mansoni thioredoxin glutathione reductase (TGR), Q962Y6 | purified TGR, DTNB reduction, TNB absorbance 405 nm | Potency, µM (top dose mostly 114 µM), most hits filed as inhibitors | 360,000 tested, 3% active; also: nearly all actives have a fitted effect of over 60% in size
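TGR 20 nM + NADPH 100 uM (dispensed conc.), cpd preinc 15 min RT; start with NADPH (500 uM addition) then DTNB (15 mM addition). Kinetic TNB absorbance, 405 nm filter. Four-parameter Hill fit across titration.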
CHX counter: Cycloheximide Counterscreen for Small Molecule Inhibitors of Shiga Toxin; 300,000 tested, 12% active; cell reporter, cycloheximide protein synthesis inhibition counterscreen; max response, %; AID 2314, 2010; in the data active = max response mostly above about 13%, no sharp cut-off; inactive = mostly below about 14%; also: read at 38.3 µM for the half of the compounds with a filed dose
TbPYK inhibitor: qHTS of Trypanosoma Brucei Inhibitors | pyruvate kinase (Trypanosoma brucei), Q57TT1 | Potency, µM (series often up to 76.8 µM), most hits filed as inhibitors | AID 624173, 2012 | 410,000 tested, 0.12% active | TbPYK enzyme, Kinase-Glo Plus ATP luminescence, 45 min; also: nearly all actives have a fitted effect of over 50% in size
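TbPYK + substrate in 50 mM TEA pH 7.2, 100 mM KCl, 10 mM MgCl2, 0.05% BSA, 0.01% Tween-20; cpd pinned; ADP 130 uM final; 45 min RT; Kinase-Glo Plus 10 min; luminescence endpoint.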
LmPK inh: qHTS Assay for Inhibitors of Leishmania Mexicana Pyruvate Kinase (LmPK); Q27686; purified LmPK, Kinase-Glo ATP luminescence, 1 h; Potency, µM (titrated, usually from 57.5 µM), usual class: inhibitors; 290,000 tested, 0.37% active; AID 1721, 2009
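qHTS format; LmPK 0.1 nM; substrates PEP 0.5 mM and ADP 0.1 mM. One-hour room-temperature incubation, then coupled luciferase luminescence; 0.5 nM enzyme wells mark activation.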
Giardia FBPA inh: qHTS Assay for Inhibitors of Fructose-1,6-bisphosphate Aldolase from Giardia Lamblia. A8B2U2. purified Giardia FBPA. Potency, µM (titrated, usually from 59.6 µM), actives largely listed as inhibitors. 290,000 tested, 0.71% active. AID 2451, 2010; also: nearly all actives have a fitted effect of over 55% in size
Target sequence (A8B2U2 whole entry, looked up): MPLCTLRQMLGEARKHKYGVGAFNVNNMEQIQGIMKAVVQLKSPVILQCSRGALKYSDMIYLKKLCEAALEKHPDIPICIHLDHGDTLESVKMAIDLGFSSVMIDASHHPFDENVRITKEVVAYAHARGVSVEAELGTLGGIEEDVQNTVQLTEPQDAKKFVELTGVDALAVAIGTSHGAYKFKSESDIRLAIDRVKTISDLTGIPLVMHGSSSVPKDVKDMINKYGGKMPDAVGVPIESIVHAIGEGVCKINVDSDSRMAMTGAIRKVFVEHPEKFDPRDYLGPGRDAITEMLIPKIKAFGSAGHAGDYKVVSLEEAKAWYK
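40 nM FBPA preincubated 10 min at RT with compound (up to 57.5 uM final), then substrate plus GAPDH/TPI/NAD/arsenate coupling and diaphorase/resazurin added. Fluorescence read after 20 min at RT, 525/598 nm.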
A number is an active result; [ ] = remark or other dose. Many of the other results were omitted from the sample, so hits are more common in it than they were. Unless noted, calls follow the shape of the dose curve; as a rule, active = well fitted curve in the direction sought with a large enough effect; inconclusive = small, poorly fitted or top-dose-only effect, or another doubt; inactive = no such curve, though single readings can be large; an effect the other way counts as inactive or inconclusive.

O=C(Cc1ccc(NC(=O)C2CCN(C(=O)c3ccccc3)CC2)cc1)Nc1cccc(C(=O)N2CCCCC2)c1 was read as TbPYK inhibitor inactive.
For Cc1nnc(NC(=O)CSc2ccccn2)s1 the results were Shiga toxin inh inactive, Sm TGR inh inactive, CHX counter inactive, TbPYK inhibitor inactive, LmPK inh inactive and Giardia FBPA inh inactive.
Screening Cc1nn(CCC(=O)N2CCN(c3ccccc3F)CC2)c(C)c1S(=O)(=O)N1CCCC1 returned Sm TGR inh inactive and TbPYK inhibitor inactive.
For CCCCc1nc(S(=O)(=O)c2ccc(Cl)cc2)c(N2CCOCC2)o1 the results were Shiga toxin inh 34, Sm TGR inh 7.9µM, CHX counter 27, TbPYK inhibitor inactive, LmPK inh inactive and Giardia FBPA inh inactive.
For O=C(COC(=O)C1=Cc2ccccc2OC1)NC1CCCC1 the results were Shiga toxin inh inactive, Sm TGR inh inactive, CHX counter 17, TbPYK inhibitor inactive, LmPK inh inactive and Giardia FBPA inh inactive.
For Cc1ccc(C)c(N2CCN(C3=C(c4ccccc4)C(=O)c4ccccc43)CC2)c1 the results were Sm TGR inh inactive and TbPYK inhibitor inactive.
Cc1ccc(NC(=O)CCn2c(=O)c3cccn3c3ccccc32)cc1C was read as Shiga toxin inh 26.5, Sm TGR inh inactive, CHX counter inactive, TbPYK inhibitor inactive and LmPK inh inactive.
Screening O=C(CCNC(=O)c1ccccc1Cl)Nc1ccc(Cl)c(C(F)(F)F)c1 returned Shiga toxin inh inactive, Sm TGR inh inactive, CHX counter inactive, TbPYK inhibitor inactive, LmPK inh inactive and Giardia FBPA inh inactive.
`O=C1OC(/C(=C\Nc2ccc(F)cc2F)[N+](=O)[O-])c2ccccc21` (stereo unspecified) gave Shiga toxin inh inactive, Sm TGR inh 11.2µM, CHX counter inactive, TbPYK inhibitor inactive, LmPK inh inactive and Giardia FBPA inh inactive.
`Cn1c(-c2ccccc2)cnc1SCc1nc2ccccc2c(=O)[nH]1` gave Shiga toxin inh 114.1, Sm TGR inh inactive, CHX counter 27.3, TbPYK inhibitor inactive, LmPK inh inactive and Giardia FBPA inh inactive.
`O=C(NNc1nc2ccccc2s1)c1ccc(F)cc1` gave Shiga toxin inh 89, Sm TGR inh inactive, CHX counter 44, TbPYK inhibitor inactive, LmPK inh inactive and Giardia FBPA inh inactive.
`O=C(CCc1ccccc1)NC(=S)Nc1cccc(C(=O)O)c1` gave Shiga toxin inh 103, Sm TGR inh inconclusive, CHX counter 58, TbPYK inhibitor inactive, LmPK inh inactive and Giardia FBPA inh inactive.
CCOc1cc(C(=O)N/N=C/c2ccoc2)cc(OCC)c1OCC was read as Shiga toxin inh inactive, Sm TGR inh inactive, CHX counter inactive, TbPYK inhibitor inactive and LmPK inh inactive.
Screening CN1CCN(CCCNC(=O)c2ccc(/C=C3\Oc4ccccc4N(Cc4ccccc4F)C3=O)cc2)CC1 returned Shiga toxin inh inactive, Sm TGR inh inactive, CHX counter inactive, TbPYK inhibitor inactive, LmPK inh inactive and Giardia FBPA inh inactive.
Screening Cc1c(C(=O)N2CCCC2)oc2c1-c1nn(CC(=O)NCc3ccccc3F)cc1CC2 returned Sm TGR inh inactive and TbPYK inhibitor inactive.
`CCOc1ccc(/C(O)=C2/C(=O)C(=O)N(CCOCCO)C2c2ccccn2)cc1` (stereo unspecified) gave Shiga toxin inh 57, Sm TGR inh inactive, CHX counter 39, TbPYK inhibitor inactive, LmPK inh inactive and Giardia FBPA inh inactive.
For Cc1ccc(S(=O)(=O)NNC2CC(=O)N(c3ccc(Br)cc3)C2=O)cc1 (stereo unspecified) the results were Shiga toxin inh inactive, CHX counter inactive, TbPYK inhibitor inactive, LmPK inh inactive and Giardia FBPA inh inactive.
CCN(CC)C(=S)SCC(=O)Nc1nc(=O)c2ccccc2s1 was read as Shiga toxin inh inactive, Sm TGR inh inactive, CHX counter 18, TbPYK inhibitor inactive, LmPK inh inactive and Giardia FBPA inh inactive.
For Nc1c(N2CCCC2)cc(Cl)c2nonc12 the results were Shiga toxin inh inactive, Sm TGR inh 56µM, CHX counter inactive, TbPYK inhibitor inactive, LmPK inh inactive and Giardia FBPA inh inconclusive.
Screening O=C1C(=O)N(c2nccs2)C(c2ccccc2F)/C1=C(\O)c1ccc2c(c1)OCCO2 (stereo unspecified) returned Shiga toxin inh inactive, Sm TGR inh inconclusive, CHX counter 31.7, TbPYK inhibitor inactive and LmPK inh inactive.
`COc1c(O)c(O)c2oc(-c3ccccc3)cc(=O)c2c1OC` gave Shiga toxin inh inactive, Sm TGR inh inactive, CHX counter inactive, TbPYK inhibitor inactive, LmPK inh inactive and Giardia FBPA inh inactive.
CC(=O)OCC1OC(C#Cc2ccccc2)C=CC1OC(C)=O (stereo unspecified) was read as Giardia FBPA inh inactive[12.9 µM].
O=C(/C=C/c1ccc(Cl)c([N+](=O)[O-])c1)Nc1cccc(NC(=O)c2ccco2)c1 was read as Shiga toxin inh 67, Sm TGR inh inactive, CHX counter 36, TbPYK inhibitor inactive, LmPK inh inactive and Giardia FBPA inh inactive.
`Cc1oc(-c2ccc(Cl)cc2)nc1CS(=O)CC(=O)NCCCN1CCN(Cc2ccccc2)CC1` (stereo unspecified) gave Shiga toxin inh inactive, Sm TGR inh inactive, CHX counter inactive, TbPYK inhibitor inactive and LmPK inh inactive.
COc1ccc(Br)cc1/C=N/NC(=O)c1cccnc1 was read as Shiga toxin inh inactive, Sm TGR inh inactive, CHX counter inactive, TbPYK inhibitor inactive, LmPK inh inactive and Giardia FBPA inh inactive.
For CS(=O)(=O)N(CC(=O)NCCSCc1ccco1)c1ccc2c(c1)OCO2 the results were Shiga toxin inh inactive, Sm TGR inh inconclusive, CHX counter inactive, TbPYK inhibitor inactive, LmPK inh inactive and Giardia FBPA inh inactive.
Screening Cc1ccc(NC(=O)c2ccc3ccccc3n2)nc1 returned Shiga toxin inh 115, Sm TGR inh inactive, CHX counter 38, TbPYK inhibitor inactive, LmPK inh inactive and Giardia FBPA inh inactive.
Clc1ccc(CSc2nnc3ccccn23)c(Cl)c1 was read as Shiga toxin inh 40, Sm TGR inh inactive, CHX counter 60, TbPYK inhibitor inactive, LmPK inh inactive and Giardia FBPA inh inactive.
Screening Cc1oc(-c2ccc3ccccc3c2)nc1CN(C)C(C)c1ccncn1 (stereo unspecified) returned Shiga toxin inh inactive, Sm TGR inh 50µM, CHX counter inactive, TbPYK inhibitor inactive, LmPK inh inactive and Giardia FBPA inh inactive.

Screens: PubChem, National Center for Advancing Translational Sciences (NCATS)
